Measured values as given in PubChem BioAssay (NCI).
The panel holds about 83,000 compounds, 20% with a hit somewhere; the sample as a whole holds those more often.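 Plates (96-well) were seeded with cells, treated with compound at one concentration, and incubated for 48 hours before percent growth was determined.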 Calls of active or inactive are those of the source. How the source made its calls: active means growth percent below 10; inactive means the rest.

Test system: HCC-2998 colon
Test: NCI-60 one-dose screen, 48 h (100 = growth as untreated, 0 = no growth, -100 = all killed)
Conditions: 10 µM unless noted

| SMILES | growth |
| --- | --- |
| COc1cccc([C@H]2c3[nH]c4ccccc4c3C[C@H]3C(=O)N(CCCCCCC(=O)NO)CC(=O)N23)c1 | 68.2% (inactive) |
| CC(O)c1cnc(/C=C2\SC(=S)N(Cc3ccccc3)C2=O)s1 (stereo not given) | 107% (inactive) |
| Cc1cc(Cl)ccc1NC(=O)c1cc2ccccc2cc1O | 15% (inactive) |
| CCn1cc(C(=O)N/N=C/c2cccs2)c(=O)c2cc(F)c(N3CCNC(C)C3)c(F)c21 (stereo not given) | 28.6% (inactive) |
| CC1=C(CCC(C)N(C)Cc2ccc(OCCCN3CCCC3)cc2)C(C)(C)CCC1 (stereo not given) | -31% (active) |
| COP(=O)(OC)C(C)(C)CC(=O)CC(C#N)(C#N)C(C#N)C#N | 92.6% (inactive) |
| CCCCC[C@@H]1Cc2cc(O)c(C(=O)O)c3c2[C@H](C[C@]2(OC[C@@H](CC(=O)[C@@](C)(CC)C(=O)OC)[C@@H]2C)O3)O1 | 133% (inactive) |
| Fc1ccc(-c2nn(-c3ccccc3)cc2-c2nc3ccccc3o2)cc1 | 101% (inactive) |
| COc1cc(/C=C/C(=O)c2cccc(Nc3nc(Nc4ccccc4)nc(Nc4ccccc4)n3)c2)cc(OC)c1OC | 16.7% (inactive) |
| C#CCOc1cccc(Nc2ncnc3c(NC(=O)C=C)cccc23)c1 | 79% (inactive) |
| CC(=O)N(N=Nc1ccccc1)c1cccc2ccccc12 | 94.7% (inactive) |
| O=C(/C=C/c1cn(-c2ccccc2)nc1-c1ccc([N+](=O)[O-])cc1)c1ccc(Cl)cc1 | -22% (active) |
| COc1cc(-c2csc(NC(=O)c3cc(-n4cnc(C)c4)cc(C(F)(F)F)c3)n2)cc(OC)c1OC | 83.9% (inactive) |
| COc1ccc(-c2nc3c(c(-c4ccccc4)nn3-c3ccccc3)c(-c3ccc(N4CCOCC4)cc3)c2C#N)cc1 | 108% (inactive) |
| CSc1nc2sc3c(c2c(=O)n1-c1ccc([N+](=O)[O-])cc1)CCCCC3 | 104% (inactive) |

Test system: KM12 colon
Test: as above
Conditions: 10 µM unless noted

| SMILES | growth |
| --- | --- |
| CS(=O)(=O)Nc1cc(-c2ccc3ncnc(Nc4c(Cl)ccc5c4OCO5)c3c2)cnc1Cl | -39.7% (active) |
| O=C(Nc1cc(Cl)ccc1O)c1ccc(Nc2ccnc(C(F)(F)F)c2)cc1 | 22.4% (inactive) |
| Cc1cccc(N2CCN(CC(O)COc3ccc(Cl)cc3)CC2)c1 (stereo not given) | 97.1% (inactive) |
| OCCOCCN(Cc1ccccn1)Cc1cc(I)cc(I)c1O | 91.3% (inactive) |
| COc1ccc(C2c3sc4c(F)cccc4c3Oc3nc[nH]c(=O)c32)cc1 (stereo not given) | 81.7% (inactive) |
| N#Cc1cccc(F)c1 | 110% (inactive) |
| C=C(C)[C@@H]1CC[C@]2(C(=O)NCC#CCN3CCN(C)CC3)CC[C@]3(C)[C@H](CC[C@@H]4[C@@](C)(CCC#N)[C@H](C(=C)C)CC[C@]43C)[C@@H]12 | 45.9% (inactive) |
| O=C(O)c1[nH]c(=O)[nH]c(=O)c1[N+](=O)[O-] | 115% (inactive) |
| O=c1c2cc(-c3ccccc3)sc2nc2sc(-c3ccccc3)nn12 | 101% (inactive) |
| CCOC(=O)c1c(C)nc2c(c1N)CC(=O)N2Cc1cc(F)cc(Cl)c1 | 97% (inactive) |
| COc1ccc(C(=S)N2CCN(c3ccccc3Cl)CC2)cc1OC | 123% (inactive) |
| C#Cc1cccc(Nc2ncnc3ccc(-c4cnc(N)nc4)cc23)c1 | 68.6% (inactive) |
| Cc1ccc(/C=C2\CN(C(=O)OC(C)(C)C)C/C(=C\c3ccc(C)cc3)C2=O)cc1 | -16% (active) |
| COC(=O)/C(CCC=C(C)C)=C1\[C@@H](OC(C)=O)C[C@@]2(C)[C@H]1C[C@@H](O)[C@H]1[C@@]3(C)CC[C@H](NCCN)[C@@H](C)[C@@H]3CC[C@@]12C | 88.9% (inactive) |
| Cc1cc(Cl)ccc1Nc1nc(C(F)(F)F)ccc1C(=O)N/N=C/c1ccc([N+](=O)[O-])cc1 | -20.6% (active) |
| CCOC(=O)c1cc(C(=O)c2cc(OC)c(OC)c(OC)c2)n2ccc(-c3ccncc3)cc12 | 100% (inactive) |
| C[C@@H]1CCC[C@H]1CC(N)C(=O)O (stereo not given in full) | 106% (inactive) |
| Cc1ccc(Cc2cnc(NC(=O)c3cc(Br)cs3)s2)cc1 | 47.3% (inactive) |
| O=C1C(Cl)=C(Oc2ccccc2)C(=O)c2ccccc21 | 27.1% (inactive) |
| CC/C(=C(/c1ccc(Cl)cc1)c1ccc(OCCN2CCCC2)cc1)c1ccc(OC)cc1 | 56% (inactive) |

| SMILES | growth |
| --- | --- |
| N=C(N)c1ccc(-c2ccc(-c3cc(Cl)cc(Cl)c3)o2)o1 | -78.9% (active) |
| COc1cc(-n2cc(-c3cc(O)c(C/C=C(\C)CCC=C(C)C)c(O)c3)nn2)cc2c1O[C@]1(C)CC[C@@H](O)C(C)(C)[C@H]1C2 | 15.9% (inactive) |
| COc1cccc([C@H]2c3[nH]c4ccccc4c3C[C@H]3C(=O)N(CCCCCCC(=O)NO)CC(=O)N23)c1 | 78.9% (inactive) |
| CC(O)c1cnc(/C=C2\SC(=S)N(Cc3ccccc3)C2=O)s1 (stereo not given) | 30.3% (inactive) |
| Cc1cc(Cl)ccc1NC(=O)c1cc2ccccc2cc1O | 7.04% (active) |
| CCn1cc(C(=O)N/N=C/c2cccs2)c(=O)c2cc(F)c(N3CCNC(C)C3)c(F)c21 (stereo not given) | 83.5% (inactive) |
| CC1=C(CCC(C)N(C)Cc2ccc(OCCCN3CCCC3)cc2)C(C)(C)CCC1 (stereo not given) | 27.6% (inactive) |
| COP(=O)(OC)C(C)(C)CC(=O)CC(C#N)(C#N)C(C#N)C#N | 104% (inactive) |
| CCCCC[C@@H]1Cc2cc(O)c(C(=O)O)c3c2[C@H](C[C@]2(OC[C@@H](CC(=O)[C@@](C)(CC)C(=O)OC)[C@@H]2C)O3)O1 | 105% (inactive) |
| Nc1ncnc2c1N=C(c1ccc(Cl)cc1)CC(c1ccc3c(c1)OCO3)N2 (stereo not given) | 103% (inactive) |
| O=[N+]([O-])/C(=C/C=C/c1ccccc1)c1ccccc1 | 38.8% (inactive) |
| Fc1ccc(-c2nn(-c3ccccc3)cc2-c2nc3ccccc3o2)cc1 | 31.3% (inactive) |
| COc1cc(/C=C/C(=O)c2cccc(Nc3nc(Nc4ccccc4)nc(Nc4ccccc4)n3)c2)cc(OC)c1OC | 52.7% (inactive) |
| C#CCOc1cccc(Nc2ncnc3c(NC(=O)C=C)cccc23)c1 | 9.96% (active) |
| CNc1nc(S(=O)c2ccc(C#N)cc2)nc2ccccc12 (stereo not given) | 99% (inactive) |
| CC(=O)N(N=Nc1ccccc1)c1cccc2ccccc12 | 108% (inactive) |
| O=C(/C=C/c1cn(-c2ccccc2)nc1-c1ccc([N+](=O)[O-])cc1)c1ccc(Cl)cc1 | 41.8% (inactive) |
| COc1cc(-c2csc(NC(=O)c3cc(-n4cnc(C)c4)cc(C(F)(F)F)c3)n2)cc(OC)c1OC | 56.4% (inactive) |
| COc1ccc(-c2nc3c(c(-c4ccccc4)nn3-c3ccccc3)c(-c3ccc(N4CCOCC4)cc3)c2C#N)cc1 | 104% (inactive) |
| CSc1nc2sc3c(c2c(=O)n1-c1ccc([N+](=O)[O-])cc1)CCCCC3 | 101% (inactive) |
